Compounds with a hit are over-represented: about 12% of the library has one in this group of screens.
BAZ2B inh: qHTS Assay for Inhibitors of BAZ2B; Potency, µM (highest dose often 114 µM), hits mostly inhibitors; AlphaScreen BAZ2B-H3K14Ac peptide displacement; hit rate 4.4% among 360,000; Bromodomain adjacent to zinc finger domain protein 2B (Homo sapiens), Q9UIF8; further: nearly all actives have a fitted effect of over 60% in size
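AlphaScreen luminescence quantifies BAZ2B engagement of H3K14Ac peptide; the protein and biotinylated peptide are both at 50 nM final, buffer PBS pH 7.4 with 0.01% Tween-20, all steps at room temperature.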
HP1b binding inh: HTS for Inhibitors of HP1-beta Chromodomain Interactions with Methylated Histone Tails | Potency, µM (top dose mostly 114 µM), actives largely listed as inhibitors | Chromobox protein homolog 1 (Homo sapiens), P83916 | AlphaScreen HP1-beta / biotin-H3K9me3 peptide binding | hit rate 0.56% among 390,000; further: nearly all actives have a fitted effect of over 70% in size
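AlphaScreen: HP1-beta (50 nM) preformed 30 min with biotin-H3(1-18)K9me3 peptide (50 nM) in PBS pH 7.4, 0.01% Tween-20. Compound added for 30 min at RT, then streptavidin donor/nickel chelate acceptor beads (10 ug/mL) for 30 min.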
Sfp inh: qHTS Assay for Inhibitors of Bacillus subtilis Sfp phosphopantetheinyl transferase (PPTase) | 4'-phosphopantetheinyl transferase ffp (Bacillus subtilis), Q9F4F7 | Biochemical Sfp PPTase activity, qHTS | Potency, µM, usual class: inhibitors | hit rate 3.5% among 310,000 | AID 1490, 2009;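 further: the enzyme is Sfp with the accession as filed and its product quenches rhodamine fluorescence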
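Step 1, compound plus 15 nM Sfp-PPTase, 15 min, room temperature. Step 2, add rhodamine-CoA (5 uM) and BHQ-2-YbbR (12.5 uM). Step 3, read 525/598 nm fluorescence at 0 and 30 min.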
PLK1 PBD inh: qHTS for Inhibitors of PLK1-PDB (polo-like kinase 1 - polo-box domain): Primary Screen; Serine/threonine-protein kinase PLK1 (Homo sapiens), P53350; Plk1 PBD binding of FITC phosphopeptide, fluorescence polarization; Potency, µM, most hits filed as inhibitors; hit rate 2.8% among 360,000; further: series mostly up to about 57 µM; nearly all actives have a fitted effect of over 65% in size
G9a block: qHTS Assay for Inhibitors of Histone Lysine Methyltransferase G9a. Histone-lysine N-methyltransferase EHMT2 (Homo sapiens), Q96KQ7. G9a H3K9 monomethylation, AlphaScreen, 2 h. Potency, µM (highest dose often 102 µM), actives largely listed as inhibitors. hit rate 8.8% among 350,000. AID 504332, 2011; further: nearly all actives have a fitted effect of over 75% in size
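Quantitative HTS format: methyltransferase activity on a biotin-tagged H3K9 peptide is measured by AlphaScreen, using a rabbit anti-monomethyl-H3K9 antibody with streptavidin donor and anti-IgG acceptor beads. Final levels are 20 nM enzyme, 500 nM peptide, 20 uM SAM; 2 h RT.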
JMJD2A Tudor inh: qHTS Assay for Inhibitors of JMJD2A-Tudor Domain; hit rate 4.4% among 390,000; AID 504339, 2011; Potency, µM (doses to about 114 µM), most hits filed as inhibitors; Lysine-specific demethylase 4A (Homo sapiens), O75164; AlphaScreen JMJD2A-Tudor / H3K4me3 peptide binding; further: nearly all actives have a fitted effect of over 50% in size
Numbers stand for hits; n = inactive; u = inconclusive; x = not tested or not shown; [ ] = another dose, or the depositor's remark. The call rests on the fitted dose curve; in most records, active means well fitted curve in the direction sought with a large enough effect; inconclusive means small, poorly fitted or top-dose-only effect, or another doubt; inactive means no such curve, though single readings can be large; an effect the other way counts as inactive or inconclusive.

SMILES	BAZ2B inh	HP1b binding inh	Sfp inh	PLK1 PBD inh	G9a block	JMJD2A Tudor inh
CN(Cc1ccccc1)Cc1c(O)ccc2c(=O)c(-c3ccccc3)c(C(F)(F)F)oc12	n	n	x	x	n	n
CCC(=O)n1nc(-c2ccco2)nc1N	n	n	n	n	45µM	n
COc1ccc(-c2csc(NC(=O)CSc3n[nH]c(N)n3)n2)cc1	n	79µM	n	27µM	8.9µM	10µM
Cc1cccnc1NC(=S)NC(=O)/C=C/c1ccco1	n	n	n	n	32µM	n
O=[N+]([O-])c1ccccc1N/N=C/c1c[nH]c2ccccc12	10µM	12.6µM	n	n	u	11.2µM
Cc1c(Cl)cccc1NC(=S)C(=C([O-])c1ccc(Cl)s1)[n+]1ccccc1	x	u	x	n	x	50.1µM
O=C1OCCC/C1=C\c1ccc2c(c1)OCO2	n	n	n	n	n[12.7 µM]	n
COc1ccc(CCNC(=O)CCNC(=O)c2ccc(Br)cc2)cc1OC	n	n	n	n	n	n
Cc1cc(C)c(C)c(C(=O)CSc2nnc(C)c(=O)[nH]2)c1C	n	x	u	x	50µM	x
COc1ccccc1CCn1c(=O)cnc2cncnc21	x	x	n	x	n[0.501 µM]	x
COc1ccc(OC)c(NC(=O)CSC2=Nc3ccccc3C3=NC(CC(=O)NCc4ccc5c(c4)OCO5)C(=O)N23)c1 (stereo not given)	n	n	x	x	n	n
COc1ccc2cc(CNc3ccc(C)cc3)c(=O)n(CC(=O)Nc3ccc(C)cc3Cl)c2c1	n	n	x	x	n	n
COc1ccc(C2C3=C(CC(C)(C)CC3=O)Oc3ncn(Cc4ccco4)c(=N)c32)cc1 (stereo not given)	50µM	n	n	n	u	u
C#CCOCCOCCOCCNc1nc(N2CCN(C(=O)[C@H](CCCCN)n3cc([C@@H](N)CO)nn3)CC2)nc(N2CCN(C(=O)[C@H](Cc3cc4ccccc4[nH]3)n3cc([C@@H](N)CC(C)C)nn3)CC2)n1	44.7µM	x	n	x	n[12.7 µM]	x
CCn1c2c(c(=O)n3ncc(C(=O)Nc4ccc(F)cc4Cl)c13)CN(Cc1ccc(OC)cc1)CC2	n	n	x	x	u	n
COC(=O)CCC(=O)OC1(C)C(=O)C2=CN(CC3CC3)C(c3ccc(OC)cc3)=CC2=C(Br)C1=O (stereo not given)	n	n	n	u	u	u
CSc1nc(-c2cccs2)c(C#N)c(=O)[nH]1	n	n	n	n	44.7µM	n
O=[N+]([O-])c1cccc2c3c([nH]c12)CCCC3	u	u	n	n	8.9µM	n
O=c1cc(-c2ccccc2)[nH]c2ccccc12	n	n	n	n	n[2.33 µM]	n
COc1ccccc1-c1nc(C#N)c(N2CC(C)CC(C)C2)o1 (stereo not given)	u	n	n	n	u	n
Cc1cccc(C(=O)n2cnnc2N)c1	n	n	n	n	22.4µM	n
O=C(Nc1cccc(C(F)(F)F)c1)C1CCN(S(=O)(=O)c2cccc3nsnc23)CC1	x	n	x	x	n	n
CC1CN(S(=O)(=O)c2cccc(C(=O)Nc3ccccc3N3CCCC3)c2)CC(C)O1 (stereo not given)	n	n	x	n	50µM	u
CC1(C)CC(Cc2nc(=S)[nH][nH]2)C(=O)O1 (stereo not given)	u	n	20µM	n	1.8µM	50µM
Cc1ccc(CNC(=O)c2cc(C)nc3c2c(C)nn3-c2ccc(C)cc2)cc1	n	n	x	x	n	n
SMILES	BAZ2B inh	HP1b binding inh	Sfp inh	PLK1 PBD inh	G9a block	JMJD2A Tudor inh
C=CCSc1nnc(NC(=O)CN2C(=O)NC3(CCCC3)C2=O)s1	n	n	n	n	x	n
CCCCn1c(N)c(N(CCOC)C(=O)C(C)N2C(=O)c3ccccc3C2=O)c(=O)[nH]c1=O (stereo not given)	n	n	x	n	n[0.501 µM]	n
COc1ccc(S(=O)(=O)N/N=C(/C)c2ccncc2)cc1OC	n	n	n	n	11µM	n
CCCCn1c(N)c(N(CC(C)C)C(=O)CSC(C)C(=O)Nc2cc(C)on2)c(=O)[nH]c1=O (stereo not given)	n	n	x	n	56µM	n
O=C(NC(=S)N1CCc2ccccc21)c1ccccc1	u	n	n	n	45µM	u
C/C1=C\[C@@H](O)C(C(C)C)C(OC(=O)c2ccc(O)cc2)C/C(C)=C/CC1 (stereo not given in full)	x	x	n	x	x	x
COc1cc2[nH]c(=S)nc(NCc3ccccc3)c2cc1OC	n	n	n	n	u	n
COC(=O)c1ccccc1NC(=O)c1nc(-c2ccc(C)cc2)n2c1CCCCC2	n	n	x	x	n	n
O=C(Nc1sc2c(c1C(=O)NCC1CCCO1)CCC2)c1cc(=O)c2ccccc2o1 (stereo not given)	n	n	x	x	n	n
COCCCNCCCCOc1cccc(Br)c1	u	n	n	n	28.2µM	2.51µM
COc1cc(C2CC(=O)c3c(ccc4ccccc34)N2)ccc1O (stereo not given)	n	n	n	n	11µM	n
COc1ccc(-n2c(=O)c3c4c(sc3n(Cc3ccc(F)cc3)c2=O)CN(C(C)=O)CC4)c(OC)c1	n	n	x	x	n	n
COc1ccc(Nc2nc(N)c(C(=O)c3ccc(F)cc3)s2)cc1	n	n	u	n	u	u
O=C(CCN1CCC(c2ccccc2)C1)c1cccs1 (stereo not given)	n	n	n	21µM	u	n
COc1cccc(NC(=O)c2nnn(CC(=O)Nc3cc(C)cc(C)c3)c2N)c1	n	n	n	26.7µM	n	28.2µM
Cc1ccc(N=Nc2cc(C)ccc2O)c(C)c1	5.6µM	u	n	n	7.9µM	45µM
Cc1c(C(=O)Nc2ccccc2)sc2nc(-c3cc4ccccc4oc3=O)[nH]c(=O)c12	n	n	x	x	n	n
Nc1c(S(=O)(=O)c2cccs2)c2nc3ccccc3nc2n1/N=C/c1cccc(O)c1	x	n	n	23.8µM	n	n[11.4 µM]
COc1cc(Cl)c(C)cc1NS(=O)(=O)c1c(C)nc2sccn2c1=O	n	n	x	x	n	n
O=C(CSc1nc2ccccc2[nH]1)N1c2ccccc2Sc2ccccc21	u	n	n	n	44.7µM	u
Cc1ccc(S(=O)(=O)N(CC(=O)N2CCOCC2)c2ccc(C(C)C)cc2)cc1	n	n	n	n	n	n
CCN1CCN(c2oc(-c3ccccc3C)nc2S(=O)(=O)c2ccccc2)CC1	u	n	x	n	35µM	u
CC(=O)N1c2ccc(Cl)cc2C2C=CCC2C1c1cccc2ccccc12 (stereo not given)	n	n	u	n	13µM	n
CCn1c(C)nc2cc(C(=O)NNS(=O)(=O)c3c(F)cc(F)c(Cl)c3F)ccc21	n	n	n	n	40µM	25µM
O=C(Nc1ccc(Cl)cc1)[C@@H]1[C@@H]2C(=O)N(c3ccc(Cl)cc3)C(=O)[C@@H]2[C@H]2C=CC=NN21	n	n	45µM	24µM	u	u
